{
  "source": "ChEMBL document CHEMBL4513149",
  "about": "“CO-ADD screening of MMV (CH) - MMV compounds” (2021)",
  "note": "Entries with a potency or affinity are not part of this list.",
  "data": [
    {"test_system": "Staphylococcus aureus", "settings": "Concentration 20 uM; ASSAY_TEST Inhibition of Bacterial Growth; detection method Absorption (OD600); MEDIA CAMHB; plate type 384well; NBS; CORNING #3640; time 18 hr", "units": {"Inhibition": "%"}, "values": [
      {"smiles": "CO[C@@H]1CN(c2ccc(C#CC3(O)CN4CCC3CC4)c(Cc3ccccc3)n2)C[C@H]1O", "note": "(stereo not given in full)", "Inhibition": -11.47},
      {"smiles": "Cc1nn(Cc2ccccc2)c(Cl)c1C(=O)NC1CCCCCC1", "Inhibition": 11.91},
      {"smiles": "Cc1cccc(C(=O)Nc2ccnc(N(C)C3CCN(CC(C)C)CC3)c2)c1", "Inhibition": 17.27},
      {"smiles": "CNCCC(Oc1ccc(C(F)(F)F)cc1)c1ccccc1", "note": "(stereo not given) [FLUOXETINE]", "Inhibition": 7.53},
      {"smiles": "Cc1cc(C2=NOC(c3cc(Cl)c(F)c(Cl)c3)(C(F)(F)F)C2)ccc1C(=O)NCc1ccc2c(c1)C(C)(C)OB2O", "note": "(stereo not given)", "Inhibition": 14.07},
      {"smiles": "Cc1nn(C)c(C)c1NS(=O)(=O)c1c(Cl)cc(-c2ccnc(N3CCNCC3)c2)cc1Cl", "Inhibition": 12.75},
      {"smiles": "CC(=O)Oc1ccccc1C(=O)Nc1ncc([N+](=O)[O-])s1", "note": "[NITAZOXANIDE]", "Inhibition": 50.75},
      {"smiles": "Nc1c2c(nc3sc4c(c13)CCCC4)CCCC2", "Inhibition": 6.99},
      {"smiles": "CC1(C)OB(O)c2ccc(C3=NOC(c4cc(Cl)c(F)c(Cl)c4)(C(F)(F)F)C3)cc21", "note": "(stereo not given)", "Inhibition": 15.02},
      {"smiles": "CO[C@@H](C(=O)N1Cc2[nH]nc(NC(=O)c3ccc(N4CCN(C)CC4)cc3)c2C1)c1ccccc1", "note": "[DANUSERTIB]", "Inhibition": 12.13}
    ]},
    {"test_system": "Escherichia coli", "settings": "Concentration 20 uM; ASSAY_TEST Inhibition of Bacterial Growth; detection method Absorption (OD600); MEDIA CAMHB; plate type 384well; NBS; CORNING #3640; time 18 hr", "units": {"Inhibition": "%"}, "values": [
      {"smiles": "CO[C@@H]1CN(c2ccc(C#CC3(O)CN4CCC3CC4)c(Cc3ccccc3)n2)C[C@H]1O", "note": "(stereo not given in full)", "Inhibition": -3.76},
      {"smiles": "Cc1nn(Cc2ccccc2)c(Cl)c1C(=O)NC1CCCCCC1", "Inhibition": 1.54},
      {"smiles": "Cc1cccc(C(=O)Nc2ccnc(N(C)C3CCN(CC(C)C)CC3)c2)c1", "Inhibition": 7.9},
      {"smiles": "CNCCC(Oc1ccc(C(F)(F)F)cc1)c1ccccc1", "note": "(stereo not given) [FLUOXETINE]", "Inhibition": 3},
      {"smiles": "Cc1cc(C2=NOC(c3cc(Cl)c(F)c(Cl)c3)(C(F)(F)F)C2)ccc1C(=O)NCc1ccc2c(c1)C(C)(C)OB2O", "note": "(stereo not given)", "Inhibition": 6.28},
      {"smiles": "Cc1nn(C)c(C)c1NS(=O)(=O)c1c(Cl)cc(-c2ccnc(N3CCNCC3)c2)cc1Cl", "Inhibition": 5.87},
      {"smiles": "CC(=O)Oc1ccccc1C(=O)Nc1ncc([N+](=O)[O-])s1", "note": "[NITAZOXANIDE]", "Inhibition": -2.79},
      {"smiles": "Nc1c2c(nc3sc4c(c13)CCCC4)CCCC2", "Inhibition": -4.01},
      {"smiles": "CC1(C)OB(O)c2ccc(C3=NOC(c4cc(Cl)c(F)c(Cl)c4)(C(F)(F)F)C3)cc21", "note": "(stereo not given)", "Inhibition": 11.05},
      {"smiles": "CO[C@@H](C(=O)N1Cc2[nH]nc(NC(=O)c3ccc(N4CCN(C)CC4)cc3)c2C1)c1ccccc1", "note": "[DANUSERTIB]", "Inhibition": 1.94}
    ]}
  ]
}
